According to PubChem BioAssay (EPA / NIEHS):
Records with an inconclusive call do not appear. The source made the active and inactive calls. How the source made its calls, unless noted: active means hit-call score of the fitted dose curve at least 0.9, where 1 is the maximum; inactive means score below 0.9.

Legend:
[1] = biological target: Glucocorticoid receptor (Homo sapiens) (UniProt P04150); assay: ATG_GR_TRANS: Attagene TRANS-FACTORIAL HepG2 Assay for human Glucocorticoid Receptor (GR) (AID 2282978; active means hit-call score of the fitted dose curve at least 0.9, where 1 is the maximum;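 further: activators score as hits since higher reporter transcript over DMSO is fitted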); settings: HepG2 Attagene TRANS GR reporter, mRNA transcription
How it was run: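 Readout is reporter transcript from a chimeric GR-Gal4 acting on GAL4-UAS in transfected human HepG2 liver cells after 24 h exposure, quantified by RT-PCR and capillary electrophoresis. Activation fitted upward against DMSO.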

[2] = biological target: Oxysterols receptor LXR-alpha (Homo sapiens) (UniProt Q13133); assay: ATG_LXRa_TRANS: Attagene TRANS-FACTORIAL HepG2 Assay for human Liver X Receptor alpha (LXRa) (AID 2282980; active means hit-call score of the fitted dose curve at least 0.9, where 1 is the maximum); settings: HepG2 Attagene TRANS reporter, LXRa transactivation
How it was run: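 In this multiplexed TRANS system, compounds act on HepG2 cells carrying GAL4-UAS reporter units and a receptor-GAL4 fusion for 24 h. Induced reporter RNA is amplified, fluorescently labelled and sized by capillary electrophoresis, with DMSO as baseline.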

[3] = biological target: Oxysterols receptor LXR-beta (Homo sapiens) (UniProt P55055); assay: ATG_LXRb_TRANS: Attagene TRANS-FACTORIAL HepG2 Assay for human Liver X Receptor beta (LXRb) (AID 2282981; active means hit-call score of the fitted dose curve at least 0.9, where 1 is the maximum); settings: HepG2 Attagene TRANS GAL4-LXRb reporter, mRNA
How it was run: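 After 24 h of chemical treatment, transfected HepG2 cells yield total RNA; reporter cDNA is PCR-amplified, FAM-labelled, HpaI-cut and run on capillary electrophoresis. Signal reflects chimeric LXRb-Gal4 activity on GAL4-UAS reporters.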

[4] = ATG_M_06_TRANS: Attagene TRANS-FACTORIAL HepG2 Assay for M06 Transcription Factor (Internal Marker) (AID 2282983; active means hit-call score of the fitted dose curve at least 0.9, where 1 is the maximum); settings: HepG2 Attagene TRANS M06 internal marker reporter
How it was run: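 Multi-reporter-transfected HepG2, 24 h treatment; reporter transcripts quantified via RT-PCR, primer-extension labelling and CE. DMSO-normalized gain-of-signal fit.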

[5] = ATG_M_32_TRANS: Attagene TRANS-FACTORIAL HepG2 Assay for M32 Transcription Factor (Internal Marker) (AID 2282984; active means hit-call score of the fitted dose curve at least 0.9, where 1 is the maximum;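 further: transcript level of a background control reporter unit measured by RT-PCR and capillary electrophoresis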); settings: HepG2 Attagene TRANS M32 internal marker reporter
How it was run: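 Cell-based TRANS-format assay in HepG2: exogenous chimeric GAL4 reporter units transiently expressed, compounds applied 24 h. Reporter mRNA detected by RT-PCR plus capillary electrophoresis; this readout is an internal background marker.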

[6] = biological target: Nuclear receptor subfamily 4 group A member 2 (Homo sapiens) (UniProt P43354); assay: ATG_NURR1_TRANS: Attagene TRANS-FACTORIAL HepG2 Assay for human Nuclear Receptor Related Protein 1 (NURR1) (AID 2282985; active means hit-call score of the fitted dose curve at least 0.9, where 1 is the maximum); settings: HepG2 Attagene TRANS reporter, mRNA readout
How it was run: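 Measures transcriptional activation by an exogenous NR-Gal4 chimera in transfected HepG2 liver cells. After 24 h, reporter RNA is reverse-transcribed, amplified and resolved by capillary electrophoresis; DMSO defines baseline.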

[7] = biological target: Transcriptional activator Myb (Homo sapiens) (UniProt P10242); assay: ATG_Myb_CIS: Attagene CIS-FACTORIAL HepG2 Assay for human Myeloblastosis (Myb) Proto-Oncogene Transcription Factor (AID 2282986); settings: HepG2 Attagene CIS-FACTORIAL Myb reporter transcription; actives raise or lower the signal
How it was run: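 Reporter mRNA is quantified by RT-PCR and capillary electrophoresis 24 h after dosing HepG2 cells transfected with cis-regulated reporter units, which track endogenous transcription factor activity. Gain and loss of signal are fitted versus DMSO baseline.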

[8] = ATG_NFI_CIS: Attagene CIS-FACTORIAL HepG2 Assay for human Nuclear Factor I (NFI) (AID 2282989); settings: HepG2 cis-regulatory reporter, NFI response element transcription; actives raise or lower the signal
How it was run: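 Multiplexed cis-reporter system in human HepG2 cells reports native TF activity as reporter mRNA induction 24 h post-dose. Fragments labelled with 6-FAM, HpaI-digested and resolved by capillary electrophoresis; activity fitted both directions versus DMSO.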

[9] = biological target: Myc proto-oncogene protein (Homo sapiens) (UniProt P01106); assay: ATG_Myc_CIS: Attagene CIS-FACTORIAL HepG2 Assay for human Myelocytomatosis (Myc) Proto-Oncogene Transcription Factor (AID 2282990); settings: HepG2, Attagene cis-reporter transcription factor activity; actives raise or lower the signal
How it was run: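 After 24 h chemical treatment of HepG2 cells carrying multiplexed cis-regulated reporter constructs, reporter transcripts quantified by RT-PCR and capillary electrophoresis of fluorescent fragments. Gain or loss fitted against DMSO baseline.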

[10] = ATG_NF_kB_CIS: Attagene CIS-FACTORIAL HepG2 Assay for human Nuclear Factor Kappa B (NF-kB) (AID 2282991); settings: HepG2 Attagene cis-factorial NF-kB reporter mRNA; actives raise or lower the signal
How it was run: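 Readout is reporter transcript level, gain or loss versus DMSO, measured 24 h post-dose via RT-PCR, fluorescent labelling and capillary electrophoresis. Human HepG2 liver cells carried transiently transfected CIS reporter constructs reflecting endogenous factors.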

[11] = ATG_NRF2_ARE_CIS: Attagene CIS-FACTORIAL HepG2 Assay for human Nuclear Factor Erythroid 2 Related Factor 2 (NFR2) response to Antioxidant Response Elements (ARE) (AID 2282992); settings: HepG2 Attagene ARE/NRF2 reporter, transcription factor activity; actives raise or lower the signal;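 on AC50: reporter mRNA level measured by RT-PCR and capillary electrophoresis fluorescence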
How it was run: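 Fluorescence intensity of reporter-specific cDNA fragments, separated by capillary electrophoresis, reflects mRNA induction in transfected HepG2 cells at 24 h. Activity is fitted bidirectionally, DMSO serving as baseline.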

[12] = biological target: Cellular tumor antigen p53 (Homo sapiens) (UniProt P04637); assay: ATG_p53_CIS: Attagene CIS-FACTORIAL HepG2 Assay for human p53 Transcription Factor (AID 2282994); settings: HepG2 p53 cis-element reporter, Attagene mRNA; actives raise or lower the signal
How it was run: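 Transiently transfected HepG2 (multiple cis reporter transcription units); exposure 24 h; reporter RNA via RT-PCR, 6-FAM extension, 2 h HpaI digest at 37 C, CE detection; DMSO baseline.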

[13] = biological target: Nuclear respiratory factor 1 (Homo sapiens) (UniProt Q16656); assay: ATG_NRF1_CIS: Attagene CIS-FACTORIAL HepG2 Assay for human Nuclear Respiratory Factor 1 (NRF1) Orphan Gene (AID 2282987); settings: HepG2 NRF1 cis-element reporter, Attagene multiplex; actives raise or lower the signal
How it was run: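 Endogenous NRF1-driven reporter transcription in transfected HepG2 cells after 24 h treatment. Readout: RT-PCR products, 6-FAM labelled and resolved by capillary electrophoresis; changes fitted both directions relative to DMSO.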

[14] = ATG_Oct_MLP_CIS: Attagene CIS-FACTORIAL HepG2 Assay for human Octamer-Binding Transcription Factor (Oct) (AID 2282993); settings: HepG2 Attagene cis-factorial Oct reporter, mRNA; actives raise or lower the signal
How it was run: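 After 24 h compound exposure, transfected HepG2 cells were lysed for total RNA; reporter-specific cDNA was PCR-amplified, fluorescently labelled and sized by capillary electrophoresis. Bidirectional curve fitting used DMSO as baseline.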

[15] = biological target: Hepatocyte nuclear factor 4-alpha (Homo sapiens) (UniProt P41235); assay: ATG_HNF4a_TRANS: Attagene TRANS-FACTORIAL HepG2 Assay for human Hepatocyte Nuclear Factor 4 alpha (HNF4a) (AID 2282982; active means hit-call score of the fitted dose curve at least 0.9, where 1 is the maximum); settings: HepG2 HNF4a transactivation reporter, mRNA readout
How it was run: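 Multiplexed reporter assay: transfected HepG2, 24 h exposure, total RNA → oligo(dT) RT → PCR → 6-FAM extension → HpaI digest → CE fluorescence. DMSO = negative control.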

[16] = biological target: Bile acid receptor (Homo sapiens) (UniProt Q96RI1); assay: ATG_FXR_TRANS: Attagene TRANS-FACTORIAL HepG2 Assay for Farnesoid X Receptor (FXR) (AID 2282979; active means hit-call score of the fitted dose curve at least 0.9, where 1 is the maximum;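 further: hits raise reporter mRNA above DMSO so AC50 marks FXR activation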); settings: HepG2 Attagene TRANS FXR-GAL4 reporter transcription
How it was run: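 After 24 h chemical treatment of transfected HepG2 cells, GAL4-UAS reporter transcripts driven by an exogenous FXR-GAL4 fusion were measured by RT-PCR and capillary electrophoresis. Increases over DMSO were fitted.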

[17] = BSK_3C_TissueFactor: BioMAP Diversity Plus: 3C Assay for Tissue Factor Biomarker Activity (AID 2282997); settings: BioMAP 3C HUVEC, tissue factor biomarker readout; actives raise or lower the signal
How it was run: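 In this endothelial system, HUVEC are treated for 24 h and Tissue Factor is assessed by ELISA, normalised to DMSO.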

[18] = BSK_3C_uPAR: BioMAP Diversity Plus: 3C Assay for Urokinase-type plasminogen activator receptor (uPAR) Biomarker Activity (AID 2282998); settings: BioMAP 3C HUVEC, uPAR biomarker ELISA; actives raise or lower the signal
How it was run: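 Values derive from bidirectional curve fitting relative to DMSO, which served as baseline of activity. uPAR was measured by ELISA in human umbilical vein endothelial primary cultures 24 h after compound addition.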

[19] = BSK_3C_VCAM1: BioMAP Diversity Plus: 3C Assay for Vascular cell adhesion molecule 1 (VCAM1) Biomarker Activity (AID 2282999); settings: BioMAP 3C HUVEC, VCAM1 ELISA, cytokine-stimulated; actives raise or lower the signal
How it was run: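 Activity fitted in both directions relative to DMSO, with ELISA measurement of the surface marker on primary HUVEC (3C) at 24 h post-treatment; parallel SRB staining (0.1% SRB, TCA-fixed, 560 nm) flagged overt cytotoxicity.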

[20] = BSK_4H_Eotaxin3: BioMAP Diversity Plus: 4H Assay for Eotaxin 3 Biomarker Activity (AID 2283000); settings: primary human endothelial cells (HUVEC); actives raise or lower the signal
How it was run: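 ELISA quantitation of CCL26 (Eotaxin-3) protein from chemically dosed human vascular endothelial cells at 24 h; increases and decreases both scored relative to DMSO-treated baseline.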

Measured: AC50

Glucocorticoid receptor (Homo sapiens), sequence (P04150 whole entry, looked up, the tested form may be a part): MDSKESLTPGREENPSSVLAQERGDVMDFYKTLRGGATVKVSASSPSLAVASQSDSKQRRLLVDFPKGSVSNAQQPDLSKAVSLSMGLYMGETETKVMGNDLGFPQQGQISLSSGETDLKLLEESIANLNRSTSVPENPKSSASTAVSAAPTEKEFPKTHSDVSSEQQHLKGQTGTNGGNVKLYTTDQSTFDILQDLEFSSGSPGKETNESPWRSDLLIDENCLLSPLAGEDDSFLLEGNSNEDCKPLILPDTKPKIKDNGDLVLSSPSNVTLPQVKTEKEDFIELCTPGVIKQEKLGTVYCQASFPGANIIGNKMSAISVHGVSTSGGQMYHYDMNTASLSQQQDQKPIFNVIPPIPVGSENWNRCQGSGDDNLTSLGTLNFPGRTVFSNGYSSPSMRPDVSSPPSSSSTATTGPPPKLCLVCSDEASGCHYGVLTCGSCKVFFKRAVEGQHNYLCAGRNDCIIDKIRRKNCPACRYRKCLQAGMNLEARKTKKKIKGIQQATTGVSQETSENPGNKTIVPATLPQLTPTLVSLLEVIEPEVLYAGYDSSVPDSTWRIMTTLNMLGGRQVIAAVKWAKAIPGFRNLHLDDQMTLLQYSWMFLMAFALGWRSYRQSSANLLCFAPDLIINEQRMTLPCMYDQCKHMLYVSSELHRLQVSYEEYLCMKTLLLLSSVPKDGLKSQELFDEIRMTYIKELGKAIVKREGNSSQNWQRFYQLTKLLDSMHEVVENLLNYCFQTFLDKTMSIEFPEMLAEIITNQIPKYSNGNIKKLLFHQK
Transcriptional activator Myb (Homo sapiens), sequence (P10242 whole entry, looked up): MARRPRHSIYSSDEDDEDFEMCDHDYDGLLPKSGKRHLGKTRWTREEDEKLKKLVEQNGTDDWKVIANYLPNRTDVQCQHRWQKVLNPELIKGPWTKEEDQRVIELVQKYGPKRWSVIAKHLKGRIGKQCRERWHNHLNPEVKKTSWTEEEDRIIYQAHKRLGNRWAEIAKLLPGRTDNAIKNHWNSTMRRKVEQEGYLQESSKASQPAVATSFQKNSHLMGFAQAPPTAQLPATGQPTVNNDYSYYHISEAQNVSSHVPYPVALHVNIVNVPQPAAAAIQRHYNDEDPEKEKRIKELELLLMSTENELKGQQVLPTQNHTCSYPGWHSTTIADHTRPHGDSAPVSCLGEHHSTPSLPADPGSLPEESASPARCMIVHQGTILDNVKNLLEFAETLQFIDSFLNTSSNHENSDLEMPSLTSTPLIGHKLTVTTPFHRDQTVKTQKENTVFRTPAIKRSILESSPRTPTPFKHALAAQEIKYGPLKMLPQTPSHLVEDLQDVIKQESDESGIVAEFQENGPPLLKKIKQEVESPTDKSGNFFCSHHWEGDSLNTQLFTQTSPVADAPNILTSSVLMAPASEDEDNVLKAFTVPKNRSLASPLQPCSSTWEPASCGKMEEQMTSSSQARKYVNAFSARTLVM
Hepatocyte nuclear factor 4-alpha (Homo sapiens), sequence (P41235 whole entry, looked up): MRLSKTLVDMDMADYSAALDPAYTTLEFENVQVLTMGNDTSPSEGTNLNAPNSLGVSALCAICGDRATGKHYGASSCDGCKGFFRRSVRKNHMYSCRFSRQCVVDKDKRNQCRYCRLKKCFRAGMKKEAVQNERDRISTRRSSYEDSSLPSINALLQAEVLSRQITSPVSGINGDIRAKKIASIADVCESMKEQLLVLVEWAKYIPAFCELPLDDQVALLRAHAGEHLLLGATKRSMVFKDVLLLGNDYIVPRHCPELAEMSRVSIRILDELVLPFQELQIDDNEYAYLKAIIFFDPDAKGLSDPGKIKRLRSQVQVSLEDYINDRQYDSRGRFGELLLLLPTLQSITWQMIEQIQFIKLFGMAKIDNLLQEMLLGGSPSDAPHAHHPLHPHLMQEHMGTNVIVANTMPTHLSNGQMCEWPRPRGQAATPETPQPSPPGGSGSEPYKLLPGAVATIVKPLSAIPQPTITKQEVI
Cellular tumor antigen p53 (Homo sapiens), sequence (P04637 whole entry, looked up): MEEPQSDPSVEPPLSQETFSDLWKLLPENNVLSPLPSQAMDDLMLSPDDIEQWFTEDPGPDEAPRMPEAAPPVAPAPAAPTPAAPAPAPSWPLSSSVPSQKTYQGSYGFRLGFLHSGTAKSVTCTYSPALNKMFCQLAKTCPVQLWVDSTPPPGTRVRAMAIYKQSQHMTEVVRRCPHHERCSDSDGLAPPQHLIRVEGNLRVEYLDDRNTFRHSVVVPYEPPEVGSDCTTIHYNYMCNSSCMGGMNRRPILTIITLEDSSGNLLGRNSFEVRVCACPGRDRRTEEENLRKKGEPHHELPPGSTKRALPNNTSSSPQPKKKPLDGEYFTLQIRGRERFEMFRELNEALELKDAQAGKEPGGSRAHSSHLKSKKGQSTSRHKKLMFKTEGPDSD
Nuclear receptor subfamily 4 group A member 2 (Homo sapiens), sequence (P43354 whole entry, looked up, the tested form may be a part): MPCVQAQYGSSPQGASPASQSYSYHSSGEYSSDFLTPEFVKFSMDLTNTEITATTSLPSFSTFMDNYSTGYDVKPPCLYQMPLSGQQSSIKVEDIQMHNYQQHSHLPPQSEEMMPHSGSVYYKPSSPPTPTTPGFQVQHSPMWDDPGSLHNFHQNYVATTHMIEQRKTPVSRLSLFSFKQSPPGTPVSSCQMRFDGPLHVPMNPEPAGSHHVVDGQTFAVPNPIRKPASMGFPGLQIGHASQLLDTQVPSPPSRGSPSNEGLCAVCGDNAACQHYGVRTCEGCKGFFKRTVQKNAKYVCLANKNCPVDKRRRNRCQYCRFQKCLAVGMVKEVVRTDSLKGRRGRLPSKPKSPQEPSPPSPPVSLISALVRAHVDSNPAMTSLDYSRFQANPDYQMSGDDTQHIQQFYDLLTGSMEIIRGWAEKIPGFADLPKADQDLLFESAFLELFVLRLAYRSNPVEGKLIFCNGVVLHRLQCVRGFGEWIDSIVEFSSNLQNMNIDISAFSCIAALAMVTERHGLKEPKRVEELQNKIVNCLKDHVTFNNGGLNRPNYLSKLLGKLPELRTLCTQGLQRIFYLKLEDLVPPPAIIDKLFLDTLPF
Myc proto-oncogene protein (Homo sapiens), sequence (P01106 whole entry, looked up, the tested form may be a part): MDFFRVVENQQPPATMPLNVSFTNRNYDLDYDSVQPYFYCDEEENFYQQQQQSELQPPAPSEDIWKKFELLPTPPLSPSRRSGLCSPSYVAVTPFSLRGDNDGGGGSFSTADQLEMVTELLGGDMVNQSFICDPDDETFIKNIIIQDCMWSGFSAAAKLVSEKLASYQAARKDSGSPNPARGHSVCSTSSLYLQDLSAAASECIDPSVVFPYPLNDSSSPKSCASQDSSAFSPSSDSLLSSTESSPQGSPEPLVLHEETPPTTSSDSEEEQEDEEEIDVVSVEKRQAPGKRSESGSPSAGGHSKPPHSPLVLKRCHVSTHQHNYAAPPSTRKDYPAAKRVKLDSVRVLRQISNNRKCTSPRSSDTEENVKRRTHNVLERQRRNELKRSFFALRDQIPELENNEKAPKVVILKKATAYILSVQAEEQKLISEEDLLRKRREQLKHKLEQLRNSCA
Nuclear respiratory factor 1 (Homo sapiens), sequence (Q16656 whole entry, looked up): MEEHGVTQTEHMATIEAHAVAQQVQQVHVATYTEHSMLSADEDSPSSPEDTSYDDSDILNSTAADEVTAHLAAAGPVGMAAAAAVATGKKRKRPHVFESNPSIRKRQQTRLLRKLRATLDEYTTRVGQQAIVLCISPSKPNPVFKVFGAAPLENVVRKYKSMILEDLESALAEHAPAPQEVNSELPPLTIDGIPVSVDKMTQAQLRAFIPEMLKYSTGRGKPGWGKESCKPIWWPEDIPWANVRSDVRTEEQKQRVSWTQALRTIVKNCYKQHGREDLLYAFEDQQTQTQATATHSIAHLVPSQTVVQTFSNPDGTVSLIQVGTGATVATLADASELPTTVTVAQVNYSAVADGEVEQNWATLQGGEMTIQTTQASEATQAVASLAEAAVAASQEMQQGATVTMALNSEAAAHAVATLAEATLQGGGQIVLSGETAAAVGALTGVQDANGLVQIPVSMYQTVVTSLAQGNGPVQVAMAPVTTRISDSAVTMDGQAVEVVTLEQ
Oxysterols receptor LXR-alpha (Homo sapiens), sequence (Q13133 whole entry, looked up, the tested form may be a part): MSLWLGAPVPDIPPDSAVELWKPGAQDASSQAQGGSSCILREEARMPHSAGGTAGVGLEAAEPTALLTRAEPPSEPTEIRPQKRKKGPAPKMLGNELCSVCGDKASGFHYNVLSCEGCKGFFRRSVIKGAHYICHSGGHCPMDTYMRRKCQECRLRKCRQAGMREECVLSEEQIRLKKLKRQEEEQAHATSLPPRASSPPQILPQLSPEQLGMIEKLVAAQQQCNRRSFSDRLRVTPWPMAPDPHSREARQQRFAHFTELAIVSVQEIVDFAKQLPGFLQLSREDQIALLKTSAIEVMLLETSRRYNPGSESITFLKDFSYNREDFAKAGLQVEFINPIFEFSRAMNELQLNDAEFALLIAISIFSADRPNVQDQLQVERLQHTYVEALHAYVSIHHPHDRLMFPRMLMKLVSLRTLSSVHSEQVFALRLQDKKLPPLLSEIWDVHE
Oxysterols receptor LXR-beta (Homo sapiens), sequence (P55055 whole entry, looked up, the tested form may be a part): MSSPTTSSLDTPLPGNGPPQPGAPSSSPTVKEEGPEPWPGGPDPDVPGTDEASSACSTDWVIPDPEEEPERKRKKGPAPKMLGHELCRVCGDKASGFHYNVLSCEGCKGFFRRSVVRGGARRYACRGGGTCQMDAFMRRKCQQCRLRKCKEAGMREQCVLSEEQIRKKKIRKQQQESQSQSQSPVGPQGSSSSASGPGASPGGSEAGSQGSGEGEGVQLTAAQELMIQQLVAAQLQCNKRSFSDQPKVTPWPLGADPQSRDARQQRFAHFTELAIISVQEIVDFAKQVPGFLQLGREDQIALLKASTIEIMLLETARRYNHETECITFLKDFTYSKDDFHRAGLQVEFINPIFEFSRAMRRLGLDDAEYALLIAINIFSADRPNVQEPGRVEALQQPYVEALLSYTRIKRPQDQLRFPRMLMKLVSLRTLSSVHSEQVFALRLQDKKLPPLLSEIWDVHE

C[C@]12CC[C@H]3[C@@H](CCC4=CC(=O)CC[C@@]43C)[C@@H]1CC[C@@H]2C(=O)CO
inactive: [2] | [3] | [4] | [5] | [6] | [7] | [8] | [9] | [10] | [11]
active: [1] 6.33 µM | [12] 42.5 µM

CC(=O)Nc1ccc(CC(=O)O)cc1
inactive: [1] | [2] | [3] | [7] | [13] | [8] | [9] | [11] | [14]

Cc1ccc(C(=O)c2cc(O)c(O)c([N+](=O)[O-])c2)cc1
active: [1] 144 µM
inactive: [2] | [3] | [15] | [4] | [5] | [7] | [13] | [8] | [9] | [10] | [11] | [14] | [12]

CCCCCCCCCCN
inactive: [1] | [2] | [3] | [5] | [6] | [7] | [8] | [9] | [10] | [11]

CNC(=O)Oc1ccc2c(c1)[C@]1(C)CCN(C)[C@@H]1N2C
inactive: [1] | [16] | [5] | [6] | [7] | [8] | [9] | [10] | [14] | [12]
active: [11] 100 µM

C=C(C)C(=O)O
inactive: [1] | [2] | [3] | [5] | [6] | [7] | [13] | [8] | [9] | [11] | [14] | [12]

O=C(O)CCSCCC(=O)O
inactive: [1] | [3] | [15] | [5] | [7] | [13] | [8] | [9] | [11] | [14] | [12]

CC(=O)O[C@H](CC(=O)[O-])C[N+](C)(C)C
inactive: [1] | [2] | [13] | [8] | [9] | [10] | [11] | [14] | [12]

O=C1OC2(c3cc(Br)c(O)c(Br)c3Oc3c2cc(Br)c(O)c3Br)c2c(Cl)c(Cl)c(Cl)c(Cl)c21
inactive: [1] | [2] | [5] | [6] | [7] | [13] | [8] | [9] | [10] | [14] | [12]
active: [11] 35.3 µM | [17] 4.1 µM | [18] 1.86 µM | [19] 4.58 µM | [20] 3.71 µM

C/C=C(\C)C(=O)OCc1ccccc1
inactive: [1] | [3] | [4] | [5] | [6] | [7] | [13] | [8] | [9] | [11] | [14]

Clc1ccc2c(c1)C(N1CCNCC1)=Nc1ccccc1O2
active: [14] 47 µM
inactive: [1] | [3] | [15] | [4] | [5] | [6] | [7] | [13] | [8] | [9] | [10] | [11]
